Results taken from PubChem BioAssay (NCATS).
Values joined by “and” are separate entries in the source; they are usually repeats but may differ in a detail not shown here. Equal values may be shown once. Records with an inconclusive call do not appear. Some structures have more than one record in an assay (separate samples or runs), and their calls can disagree. Active and inactive are the calls of the source. Unless noted, the call rests on the fitted dose curve; in most records, active means well fitted curve in the direction sought with a large enough effect; inconclusive means small, poorly fitted or top-dose-only effect, or another doubt; inactive means no such curve, though single readings can be large; an effect the other way counts as inactive or inconclusive.

How the values were obtained:
[1] = molecular target: Mitogen-activated protein kinase 10 (Mus musculus) (UniProt Q61831); assay: JNK3 AlphaScreen Assay (AID 530; active means well fitted curve in either direction with a large enough effect, not every such curve was filed as active;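 further: kinase came from lysate of stimulated human HepG2 cells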; further: potency means the concentration at half of the fitted maximal effect); conditions: JNK3 lysate, c-Jun phosphorylation; series mostly up to 25.6 µM
Outline: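 Phosphorylation of biotinylated GST-cJun(1-79) at Ser73 is measured by AlphaScreen proximity luminescence. Enzyme is JNK3 in HepG2 lysates activated with interleukin-1beta and tumor necrosis factor alpha; ATP is 10 uM final.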

[2] = Cell Viability - N2a (AID 540); conditions: N2a mouse neuroblastoma cell viability; activity change, negative = cytotoxicity: at 92.2 µM (top of the series);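 further: cells exposed to compound for 40 h at 37 °C; nearly all actives have a fitted effect of over 45% in size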; further: potency means the concentration at half of the fitted maximal effect;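 on activity change, negative = cytotoxicity: plate controls were DMSO alone for no effect and tamoxifen control for full effect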
Outline: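 Cytotoxicity was scored as loss of cellular ATP in N2a cells, a mouse neuroblastoma line. Compounds are applied in a qHTS concentration series for 40 hr at 37 °C.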

[3] = Cell Viability - NIH 3T3 (AID 541); conditions: NIH 3T3 cell viability, qHTS; activity change, negative = cytotoxicity: at 92.2 µM (top of the series);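 further: cells exposed to compound for 40 hours; nearly all actives have a fitted effect of over 25% in size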; further: potency means the concentration at half of the fitted maximal effect;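 on activity change, negative = cytotoxicity: plate controls were DMSO alone for no effect and tamoxifen positive control for full effect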
Outline: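 Cells seeded at 1000/well, rested 5 hr at 37 °C, then dosed and incubated 40 hr at 37 °C. CellTiter-Glo added, 20 min room temperature, luminescence read. AC50 by Hill fit.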

[4] = Cell Viability - H-4-II-E (AID 543); conditions: H-4-II-E rat hepatoma viability; series mostly up to 92.2 µM;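 further: cells exposed to compound for 40 hours; nearly all actives have a fitted effect of over 35% in size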; further: potency means the concentration at half of the fitted maximal effect
Outline: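 Cells seeded at 1500 per well and rested 5 hr; compounds added; 40 hr incubation at 37 °C; CellTiter-Glo added, 20 min at room temperature; luminescence read. Hill-equation fits gave AC50.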

[5] = Cell Viability - SH-SY5Y (AID 544); conditions: SH-SY5Y neuroblastoma cell viability;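 further: cells exposed to compound for 40 hours; nearly all actives have a fitted effect of over 55% in size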; further: potency means the concentration at half of the fitted maximal effect
Outline: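 Cells were plated at 1500 per well and allowed 5 hr at 37 °C. Compounds were added across a concentration range and incubated 40 hr at 37 °C. CellTiter-Glo was added for 20 min at room temperature before luminescence reading.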

[6] = Cell Viability - Renal Proximal Tubule (AID 545); conditions: renal proximal tubule cells viability, primary cells of rat origin; series mostly up to 91.7 µM;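 further: cells exposed to compound for 40 hours; nearly all actives have a fitted effect of over 40% in size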; further: potency means the concentration at half of the fitted maximal effect
Outline: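 Rat kidney proximal tubule cells, freshly isolated; 1000 cells/well, 5 hr settle, compound 40 hr 37 °C. CellTiter-Glo 20 min RT, luminescence read. AC50 by standard Hill fit.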

[7] = molecular target: 3',5'-cyclic-AMP phosphodiesterase 4B (Homo sapiens) (UniProt Q07343); assay: qHTS Assay for Inhibitors of PDE-IV (AID 607; active means well fitted activation curve with a large enough effect in the main read-out, with a control signal flat, not every such curve was filed as active; further: % of control where 0% means no effect); conditions: HEK293 ACTOne CNG channel cells, membrane potential fluorescence; series mostly up to 22.9 µM
Sequence of 3',5'-cyclic-AMP phosphodiesterase 4B (Homo sapiens) (Q07343 whole entry, looked up): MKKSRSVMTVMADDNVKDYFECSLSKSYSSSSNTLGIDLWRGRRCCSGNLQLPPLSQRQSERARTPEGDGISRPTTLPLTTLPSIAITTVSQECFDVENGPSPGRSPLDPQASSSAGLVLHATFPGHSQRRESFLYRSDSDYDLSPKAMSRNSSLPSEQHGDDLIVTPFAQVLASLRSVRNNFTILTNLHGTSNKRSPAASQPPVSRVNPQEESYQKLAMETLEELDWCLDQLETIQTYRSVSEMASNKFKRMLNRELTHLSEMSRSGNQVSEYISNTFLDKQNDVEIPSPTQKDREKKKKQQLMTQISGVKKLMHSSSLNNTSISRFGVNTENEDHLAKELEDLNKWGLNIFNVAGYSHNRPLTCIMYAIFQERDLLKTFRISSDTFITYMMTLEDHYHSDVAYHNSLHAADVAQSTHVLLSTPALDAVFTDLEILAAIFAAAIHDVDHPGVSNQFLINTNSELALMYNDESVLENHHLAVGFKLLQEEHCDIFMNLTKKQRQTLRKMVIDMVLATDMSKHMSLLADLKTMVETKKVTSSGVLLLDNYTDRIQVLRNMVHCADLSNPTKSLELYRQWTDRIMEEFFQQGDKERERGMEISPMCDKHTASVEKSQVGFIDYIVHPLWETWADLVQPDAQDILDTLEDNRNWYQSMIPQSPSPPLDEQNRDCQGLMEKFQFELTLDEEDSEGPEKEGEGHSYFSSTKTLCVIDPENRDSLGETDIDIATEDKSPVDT
Outline: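 HEK293 ACTOne cells with CNG channel (1000/well), endogenous PDE4; membrane potential dye, compounds up to 22.9 uM final. Fluorescence Ex 535/Em 590; RO 20-1724 (100 uM final) as reference.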

[8] = Cellular Toxicity (caspase-3) Jurkat (AID 655); conditions: Jurkat caspase-3 activation, luminescence, DMSO = 0%, tamoxifen = 100%; series mostly up to 92.2 µM;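 further: cells exposed to compound for 16 h at 37 °C before reading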
Outline: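 Luminescent caspase-3/7 readout (aminoluciferin substrate cleavage) in human T-cell leukemia Jurkat cells after 16 hr compound exposure. Concentration-response normalized to DMSO and 100 uM tamoxifen; AC50 by standard Hill equation.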

[9] = Cellular Toxicity (caspase-3) HUV-EC-C (AID 656); conditions: HUV-EC-C cells, caspase-3 activation (apoptosis), vehicle = 0, 100 µM tamoxifen = 100%; series mostly up to 92.2 µM
Outline: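 Luminescent caspase-3/7 activation (aminoluciferin substrate cleavage) in HUV-EC-C cells after 16 hr compound exposure, 37°C. Signal normalized to DMSO basal and 100 uM tamoxifen as 100%; AC50 from concentration-response fitted with the Hill equation.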

[10] = Cellular Toxicity (caspase-3) SHSY5Y (AID 657); conditions: SH-SY5Y caspase-3 activation; series mostly up to 91.7 µM;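 further: cells exposed to compound for 16 hours at 37 °C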; further: potency means the concentration at half of the fitted maximal effect
Outline: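 Luminescent caspase-3/7 readout (aminoluciferin release) in SH-SY5Y cells after 16 h compound exposure in complete medium. Activity scaled between DMSO basal and 10 uM staurosporine as 100%; concentration-response fitted to Hill equation for AC50.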

[11] = viability change, negative = cytotoxic: at 92.2 µM (top of the series)

NNC(=O)c1ccncc1
inactive: Potency [1] | Potency [2] | activity change, negative = cytotoxicity [3] -5.93% | Potency [4] | Potency [5, 11] | Potency [6] | outcome [7] | outcome [8] | outcome [9] | Potency [10]

Cc1nnc(NS(=O)(=O)c2ccc(N)cc2)s1
inactive: Potency [1] | Potency [2] | activity change, negative = cytotoxicity [3] -22.7% | Potency [4] | Potency [5, 11] | Potency [6] | outcome [7] | outcome [8] | outcome [9] | Potency [10]

Cc1noc(NS(=O)(=O)c2ccc(N)cc2)c1C
inactive: Potency [1] | Potency [2] | activity change, negative = cytotoxicity [3] -8.82% | Potency [4] | Potency [5, 11] | Potency [6] | outcome [7] | outcome [8] | outcome [9] | Potency [10]

Cc1cc(NS(=O)(=O)c2ccc(N)cc2)no1
inactive: Potency [1] | Potency [2] | activity change, negative = cytotoxicity [3] -14.5% | Potency [4] | Potency [5, 11] | Potency [6] | outcome [7] | outcome [8] | outcome [9] | Potency [10]

C[C@]12C=CC(=O)C=C1CC[C@@H]1[C@@H]2C(=O)C[C@@]2(C)[C@H]1CC[C@]2(O)C(=O)CO
inactive: Potency [1] | Potency [2] | activity change, negative = cytotoxicity [3] -17% | Potency [4] | Potency [5, 11] | Potency [6] | outcome [8] | outcome [9] | Potency [10]

CC[C@H](C)C(=O)O[C@H]1C[C@@H](C)C=C2C=C[C@H](C)[C@H](CC[C@@H]3C[C@@H](O)CC(=O)O3)[C@H]21
active: Potency [2] 2000 nM | activity change, negative = cytotoxicity [3] -92.8% | Potency [4] 7940 nM | Potency [6] 2000 nM
inactive: Potency [1] | outcome [8] | outcome [9] | Potency [10]

CCc1cc(C(N)=S)ccn1
inactive: Potency [1] | Potency [2] | activity change, negative = cytotoxicity [3] -7.33% | Potency [4] | Potency [5, 11] | Potency [6] | outcome [7] | outcome [8] | outcome [9] | Potency [10]

O=c1oc2c(O)c(O)cc3c(=O)oc4c(O)c(O)cc1c4c23
active: Potency [1] 1260 nM

Cc1ncc([N+](=O)[O-])n1CCO
inactive: Potency [1] | Potency [2] | activity change, negative = cytotoxicity [3] -7.75% | Potency [4] | Potency [5, 11] | Potency [6] | outcome [7] | outcome [8] | outcome [9] | Potency [10]

O=C(O)c1cn(C2CC2)c2cc(N3CCNCC3)c(F)cc2c1=O
inactive: Potency [1]

Clc1ccccc1CN1CCc2sccc2C1
inactive: Potency [1]

CC1=NN(c2ccccc2)C(=O)C1
inactive: Potency [1] | Potency [2] | activity change, negative = cytotoxicity [3] -5.02% | Potency [4] | Potency [5, 11] | Potency [6] | outcome [7] | outcome [8] | outcome [9] | Potency [10]

COc1ccc2cc3[n+](cc2c1OC)CCc1cc2c(cc1-3)OCO2
inactive: Potency [1] | Potency [4] | Potency [5, 11] | Potency [6] | outcome [7] | outcome [8] | outcome [9] | Potency [10]
active: Potency [2] 1260 nM | Potency [3] 1000 nM

Cc1ccnc2c1NC(=O)c1cccnc1N2C1CC1
inactive: Potency [1] | Potency [2] | activity change, negative = cytotoxicity [3] -11% | Potency [4] | Potency [5, 11] | Potency [6] | outcome [8] | outcome [9] | Potency [10]

Cc1ccc(S(=O)(=O)N[C@@H](Cc2ccccc2)C(=O)CCl)cc1
inactive: Potency [1]

CC(=O)[C@H]1CC[C@H]2[C@@H]3CCC4=CC(=O)CC[C@]4(C)[C@H]3CC[C@]12C
active: activity change, negative = cytotoxicity [2] -96.5% and -82.2% | activity change, negative = cytotoxicity [3] -129% | Potency [4] 39800 nM | viability change, negative = cytotoxic [5, 11] -101%
inactive: Potency [1] | viability change, negative = cytotoxic ([5]; at 92.2 µM (top of the series)) -22.5% | outcome [8] | outcome [9] | Potency [10]

CCCCOc1ccc(CC(=O)NO)cc1
inactive: Potency [1]

O=C(O)c1cc(=O)[nH]c(=O)[nH]1
inactive: Potency [1] | Potency [2] | activity change, negative = cytotoxicity [3] -4.07% | Potency [4] | Potency [5, 11] | Potency [6] | outcome [8] | outcome [9] | Potency [10]

O=C(N[C@H](CO)[C@H](O)c1ccc([N+](=O)[O-])cc1)C(Cl)Cl
inactive: Potency [1] | Potency [2] | activity change, negative = cytotoxicity [3] -14.2% | Potency [4] | Potency [5, 11] | Potency [6] | outcome [8] | outcome [9] | Potency [10]

N=C(N)c1ccc(OCCCCCOc2ccc(C(=N)N)cc2)cc1
active: Potency [2] 15800 nM | activity change, negative = cytotoxicity [3] -80.1%
inactive: Potency [1] | Potency [5, 11] | outcome [7] | outcome [8] | outcome [9] | Potency [10]

Cc1cccc(Nc2ccncc2S(=O)(=O)NC(=O)NC(C)C)c1
inactive: Potency [1]

CN(C)c1ccc(C(=C2C=CC(=[N+](C)C)C=C2)c2ccc(N(C)C)cc2)cc1
active: Potency [1] 2000 nM | Potency [2] 794 nM | Potency [3] 1000 nM | Potency [4] 2000 nM | Potency [5, 11] 1580 nM | Potency [6] 12600 nM | Potency [10] 3160 nM

Nc1[nH]c(=O)ncc1F
inactive: Potency [1] | outcome [7]

O=C(O)c1cccnc1
inactive: Potency [1] | outcome [7]

CCOC(=O)c1ccc(OC(=O)CCCCCN=C(N)N)cc1
inactive: Potency [1] | outcome [7]

COc1ncnc(NS(=O)(=O)c2ccc(N)cc2)c1OC
inactive: Potency [1] | outcome [7]
